Test results: PubChem BioAssay (NCI)
Compounds without any hit were thinned out: in the full panel of roughly 83,000, 20% have a hit.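 Values shown are percent growth following 48 h exposure of cells in 96-well plates to a single concentration of compound; below 10 was considered active.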 Values without a mark were called inactive. Calls of active or inactive are those of the source.

How the values were obtained:
Assay in all cases: NCI-60 one-dose screen, 48 h (100 = growth as untreated, 0 = no growth, -100 = all killed)
Conditions in all cases: 10 µM unless noted
SR leukemia = test system: SR leukemia
RPMI-8226 leukemia = test system: RPMI-8226 leukemia
OVCAR-8 ovarian = test system: OVCAR-8 ovarian
OVCAR-5 ovarian = test system: OVCAR-5 ovarian
OVCAR-4 ovarian = test system: OVCAR-4 ovarian
SK-OV-3 ovarian = test system: SK-OV-3 ovarian
IGROV1 ovarian = test system: IGROV1 ovarian
OVCAR-3 ovarian = test system: OVCAR-3 ovarian
HS 578T breast = test system: HS 578T breast
NCI/ADR-RES ovarian = test system: NCI/ADR-RES ovarian

With `CCc1c2c(nc3ccc(OCc4ccc(B5OC(C)(C)C(C)(C)O5)cc4)cc13)-c1cc3c(c(=O)n1C2)COC(=O)[C@]3(O)CC` the growth (SR leukemia) was 11.8%, the growth (RPMI-8226 leukemia) was 10.4% and the growth (OVCAR-8 ovarian) was 10.6%. The growth (OVCAR-5 ovarian) was 10%, the growth (OVCAR-4 ovarian) was 23.7% and the growth (SK-OV-3 ovarian) was -1.58% (active). For the same compound, the growth (IGROV1 ovarian) was 12.8%, the growth (OVCAR-3 ovarian) was 0.732% (active) and the growth (HS 578T breast) was 38.4%. For the same compound, the growth (NCI/ADR-RES ovarian) was 0.929% (active).
`COc1c(F)cc(-n2c(C(=O)N3CC(F)C3)cc3cccnc32)cc1F` gave a growth (SR leukemia) of 97.1%, a growth (RPMI-8226 leukemia) of 95.1% and a growth (OVCAR-8 ovarian) of 102%. For the same compound, the growth (OVCAR-5 ovarian) was 100%, the growth (OVCAR-4 ovarian) was 97.1% and the growth (SK-OV-3 ovarian) was 111%. For the same compound, the growth (IGROV1 ovarian) was 94.4%, the growth (OVCAR-3 ovarian) was 101% and the growth (HS 578T breast) was 105%. The growth (NCI/ADR-RES ovarian) was 90.7%.
In the case of `C=C(CNCCc1ccc(O)cc1)[C@@H]1CC[C@]2(CO)CC[C@]3(C)[C@H](CC[C@@H]4[C@@]5(C)CCC(NCCc6ccc(O)cc6)C(C)(C)[C@@H]5CC[C@]43C)[C@@H]12` (stereo not given in full), the growth (SR leukemia) is reported as -58.5% (active), the growth (RPMI-8226 leukemia) is reported as -51.7% (active) and the growth (OVCAR-8 ovarian) is reported as -78.1% (active). The growth (OVCAR-5 ovarian) was -86.3% (active), the growth (OVCAR-4 ovarian) was -81.7% (active) and the growth (SK-OV-3 ovarian) was -97.4% (active). The growth (IGROV1 ovarian) was -78.4% (active), the growth (OVCAR-3 ovarian) was -94.2% (active) and the growth (HS 578T breast) was -38.9% (active). The growth (NCI/ADR-RES ovarian) was -54.5% (active).
With `Cc1ccc(C(=O)Nc2ccc(CN3CCN(C)CC3)c(C(F)(F)F)c2)cc1C#Cc1cnc(N)cc1C#N` the growth (SR leukemia) was -29.8% (active), the growth (RPMI-8226 leukemia) was -24.4% (active) and the growth (OVCAR-8 ovarian) was -32.9% (active). The growth (OVCAR-5 ovarian) was 12.8%, the growth (OVCAR-4 ovarian) was 5.13% (active) and the growth (SK-OV-3 ovarian) was -7.98% (active). The growth (IGROV1 ovarian) was -47.7% (active), the growth (OVCAR-3 ovarian) was -40.1% (active) and the growth (HS 578T breast) was -23.5% (active). For the same compound, the growth (NCI/ADR-RES ovarian) was -27.3% (active).
